# Data as given in the supplement of paper PMC4466140.
# Target: AgAbp1
# Test: SPOT peptide array binding signal intensity (averaged, normalized) (arbitrary units (background-subtracted, floor 0; scale differs between SH3 domains)); higher = stronger binding of the SH3 domain to the peptide
# Summary of the method: (§1)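 The binding signal is the normalized, background-subtracted spot intensity averaged over replicates; its arbitrary units differ between domains. It was obtained by incubating 10 μg/ml GST-fused SH3 domains from four yeast species overnight at 4°C in TBS-based blocking buffer on cellulose membranes with synthetic 15-mer peptides, cysteines replaced by serines, then detecting with anti-GST antibody, HRP anti-mouse secondary and luminol.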
row,Binder,SPOT peptide array binding signal intensity
1,TIRRRAPLSLLESHT,77

# Target: AgBbc1
# Test: as above
# Summary of the method: as §1
row,Binder,SPOT peptide array binding signal intensity
1,TIRRRAPLSLLESHT,20

# Target: AgBem1-D1
# Test: as above
# Summary of the method: as §1
row,Binder,SPOT peptide array binding signal intensity
1,TIRRRAPLSLLESHT,46.5

# Target: AgBzz1-D1
# Test: as above
# Summary of the method: as §1
row,Binder,SPOT peptide array binding signal intensity
1,TIRRRAPLSLLESHT,46

# Target: AgBzz1-D2
# Test: as above
# Summary of the method: as §1
row,Binder,SPOT peptide array binding signal intensity
1,TIRRRAPLSLLESHT,39

# Target: AgCyk3
# Test: as above
# Summary of the method: as §1
row,Binder,SPOT peptide array binding signal intensity
1,TIRRRAPLSLLESHT,1

# Target: AgFus1
# Test: as above
# Summary of the method: as §1
row,Binder,SPOT peptide array binding signal intensity
1,TIRRRAPLSLLESHT,895

# Target: AgHof1
# Test: as above
# Summary of the method: as §1
row,Binder,SPOT peptide array binding signal intensity
1,TIRRRAPLSLLESHT,47

# Target: AgHse1
# Test: as above
# Summary of the method: as §1
row,Binder,SPOT peptide array binding signal intensity
1,TIRRRAPLSLLESHT,730

# Target: AgLsb1
# Test: as above
# Summary of the method: as §1
row,Binder,SPOT peptide array binding signal intensity
1,TIRRRAPLSLLESHT,3.5

# Target: AgLsb4
# Test: as above
# Summary of the method: as §1
row,Binder,SPOT peptide array binding signal intensity
1,TIRRRAPLSLLESHT,99.5

# Target: AgMyo5
# Test: as above
# Summary of the method: as §1
row,Binder,SPOT peptide array binding signal intensity
1,TIRRRAPLSLLESHT,≤ 0

# Target: AgNbp2
# Test: as above
# Summary of the method: as §1
row,Binder,SPOT peptide array binding signal intensity
1,TIRRRAPLSLLESHT,397

# Target: AgRvs167
# Test: as above
# Summary of the method: as §1
row,Binder,SPOT peptide array binding signal intensity
1,TIRRRAPLSLLESHT,3

# Target: AgSho1
# Test: as above
# Summary of the method: as §1
row,Binder,SPOT peptide array binding signal intensity
1,TIRRRAPLSLLESHT,36

# Target: AgSla1-D1-D2
# Test: as above
# Summary of the method: as §1
row,Binder,SPOT peptide array binding signal intensity
1,TIRRRAPLSLLESHT,32

# Target: AgSla1-D3
# Test: as above
# Summary of the method: as §1
row,Binder,SPOT peptide array binding signal intensity
1,TIRRRAPLSLLESHT,11.5

# Target: CaAbp1-D1
# Test: as above
# Summary of the method: as §1
row,Binder,SPOT peptide array binding signal intensity
1,TIRRRAPLSLLESHT,475

# Target: CaAbp1-D2
# Test: as above
# Summary of the method: as §1
row,Binder,SPOT peptide array binding signal intensity
1,TIRRRAPLSLLESHT,324

# Target: CaBbc1
# Test: as above
# Summary of the method: as §1
row,Binder,SPOT peptide array binding signal intensity
1,TIRRRAPLSLLESHT,133

# Target: CaBem1-D1
# Test: as above
# Summary of the method: as §1
row,Binder,SPOT peptide array binding signal intensity
1,TIRRRAPLSLLESHT,21.5

# Target: CaBzz1-D1
# Test: as above
# Summary of the method: as §1
row,Binder,SPOT peptide array binding signal intensity
1,TIRRRAPLSLLESHT,40

# Target: CaBzz1-D2
# Test: as above
# Summary of the method: as §1
row,Binder,SPOT peptide array binding signal intensity
1,TIRRRAPLSLLESHT,58.8

# Target: CaCyk3
# Test: as above
# Summary of the method: as §1
row,Binder,SPOT peptide array binding signal intensity
1,TIRRRAPLSLLESHT,11.5

# Target: CaFus1
# Test: as above
# Summary of the method: as §1
row,Binder,SPOT peptide array binding signal intensity
1,TIRRRAPLSLLESHT,1540

# Target: CaHof1
# Test: as above
# Summary of the method: as §1
row,Binder,SPOT peptide array binding signal intensity
1,TIRRRAPLSLLESHT,0.5

# Target: CaHse1
# Test: as above
# Summary of the method: as §1
row,Binder,SPOT peptide array binding signal intensity
1,TIRRRAPLSLLESHT,47.5

# Target: CaLsb1
# Test: as above
# Summary of the method: as §1
row,Binder,SPOT peptide array binding signal intensity
1,TIRRRAPLSLLESHT,0.5

# Target: CaLsb4
# Test: as above
# Summary of the method: as §1
row,Binder,SPOT peptide array binding signal intensity
1,TIRRRAPLSLLESHT,130

# Target: CaMyo5
# Test: as above
# Summary of the method: as §1
row,Binder,SPOT peptide array binding signal intensity
1,TIRRRAPLSLLESHT,≤ 0

# Target: CaNbp2
# Test: as above
# Summary of the method: as §1
row,Binder,SPOT peptide array binding signal intensity
1,TIRRRAPLSLLESHT,3410

# Target: CaRvs167
# Test: as above
# Summary of the method: as §1
row,Binder,SPOT peptide array binding signal intensity
1,TIRRRAPLSLLESHT,19.3

# Target: CaRvs167-3
# Test: as above
# Summary of the method: as §1
row,Binder,SPOT peptide array binding signal intensity
1,TIRRRAPLSLLESHT,28.2

# Target: CaSho1
# Test: as above
# Summary of the method: as §1
row,Binder,SPOT peptide array binding signal intensity
1,TIRRRAPLSLLESHT,608

# Target: CaSla1-D1-D2
# Test: as above
# Summary of the method: as §1
row,Binder,SPOT peptide array binding signal intensity
1,TIRRRAPLSLLESHT,133

# Target: CaSla1-D3
# Test: as above
# Summary of the method: as §1
row,Binder,SPOT peptide array binding signal intensity
1,TIRRRAPLSLLESHT,≤ 0

# Target: ScAbp1
# Test: as above
# Summary of the method: as §1
row,Binder,SPOT peptide array binding signal intensity
1,TIRRRAPLSLLESHT,97

# Target: ScBbc1
# Test: as above
# Summary of the method: as §1
row,Binder,SPOT peptide array binding signal intensity
1,TIRRRAPLSLLESHT,16.5

# Target: ScBem1-D1
# Test: as above
# Summary of the method: as §1
row,Binder,SPOT peptide array binding signal intensity
1,TIRRRAPLSLLESHT,22.5

# Target: ScBzz1-D1
# Test: as above
# Summary of the method: as §1
row,Binder,SPOT peptide array binding signal intensity
1,TIRRRAPLSLLESHT,11.5

# Target: ScBzz1-D2
# Test: as above
# Summary of the method: as §1
row,Binder,SPOT peptide array binding signal intensity
1,TIRRRAPLSLLESHT,29.5

# Target: ScCyk3
# Test: as above
# Summary of the method: as §1
row,Binder,SPOT peptide array binding signal intensity
1,TIRRRAPLSLLESHT,57.5

# Target: ScFus1
# Test: as above
# Summary of the method: as §1
row,Binder,SPOT peptide array binding signal intensity
1,TIRRRAPLSLLESHT,731

# Target: ScHof1
# Test: as above
# Summary of the method: as §1
row,Binder,SPOT peptide array binding signal intensity
1,TIRRRAPLSLLESHT,3.5

# Target: ScHse1
# Test: as above
# Summary of the method: as §1
row,Binder,SPOT peptide array binding signal intensity
1,TIRRRAPLSLLESHT,2020

# Target: ScLsb1
# Test: as above
# Summary of the method: as §1
row,Binder,SPOT peptide array binding signal intensity
1,TIRRRAPLSLLESHT,2

# Target: ScLsb2
# Test: as above
# Summary of the method: as §1
row,Binder,SPOT peptide array binding signal intensity
1,TIRRRAPLSLLESHT,≤ 0

# Target: ScLsb3
# Test: as above
# Summary of the method: as §1
row,Binder,SPOT peptide array binding signal intensity
1,TIRRRAPLSLLESHT,272

# Target: ScLsb4
# Test: as above
# Summary of the method: as §1
row,Binder,SPOT peptide array binding signal intensity
1,TIRRRAPLSLLESHT,8

# Target: ScMyo3
# Test: as above
# Summary of the method: as §1
row,Binder,SPOT peptide array binding signal intensity
1,TIRRRAPLSLLESHT,≤ 0

# Target: ScMyo5
# Test: as above
# Summary of the method: as §1
row,Binder,SPOT peptide array binding signal intensity
1,TIRRRAPLSLLESHT,1

# Target: ScNbp2
# Test: as above
# Summary of the method: as §1
row,Binder,SPOT peptide array binding signal intensity
1,TIRRRAPLSLLESHT,1320

# Target: ScPex13
# Test: as above
# Summary of the method: as §1
row,Binder,SPOT peptide array binding signal intensity
1,TIRRRAPLSLLESHT,1

# Target: ScRvs167
# Test: as above
# Summary of the method: as §1
row,Binder,SPOT peptide array binding signal intensity
1,TIRRRAPLSLLESHT,48.5

# Target: ScSho1
# Test: as above
# Summary of the method: as §1
row,Binder,SPOT peptide array binding signal intensity
1,TIRRRAPLSLLESHT,1070

# Target: ScSla1-D1-D2
# Test: as above
# Summary of the method: as §1
row,Binder,SPOT peptide array binding signal intensity
1,TIRRRAPLSLLESHT,337

# Target: ScSla1-D3
# Test: as above
# Summary of the method: as §1
row,Binder,SPOT peptide array binding signal intensity
1,TIRRRAPLSLLESHT,0.5

# Target: SpAbp1-D1
# Test: as above
# Summary of the method: as §1
row,Binder,SPOT peptide array binding signal intensity
1,TIRRRAPLSLLESHT,508

# Target: SpBbc1
# Test: as above
# Summary of the method: as §1
row,Binder,SPOT peptide array binding signal intensity
1,TIRRRAPLSLLESHT,1

# Target: SpBzz1-D1
# Test: as above
# Summary of the method: as §1
row,Binder,SPOT peptide array binding signal intensity
1,TIRRRAPLSLLESHT,106
